# Reference: PMC11995724, “Antibiotic target discovery by integrated phenotypic and activity-based profiling of electrophilic fragments” (Cell chemical biology, 2025)
# In all, about 3,200 compounds went through this assay and about 75 (2%) showed an effect of 50% or more. The sample as a whole holds a higher share of strong results than the screen did.
# Tested on: T1, S. aureus MSSA476
# T1 construct: MSSA476
# Design: species or system S. aureus MSSA476 (TSB) or V. cholerae SAD30 (LB); 384-well bacterial growth screen at 25 uM, OD600 relative to DMSO control
# Settings: relative growth, OD600, TSB; 25 µM; inhibitor
row,Structure (SMILES),% of control remaining
1,"C=CC(=O)N1C[C@H](NC(C)=O)[C@@H](c2ccnn2C)C1 (racemic) [2-M16, rac-N-[(3R,4S)-4-(1-methyl-1H-pyrazol-5-yl)-1-(prop-2-enoyl)pyrrolidin-3-yl]acetamide]",90.5135%
2,"Cc1ccc(C=C(C#N)C(=O)NCc2ccco2)o1 [8-P19, 2-cyano-N-[(furan-2-yl)methyl]-3-(5-methylfuran-2-yl)prop-2-enamide]",89.6266%
3,"COc1ccc(N2C(=O)C=CC2=O)c([N+](=O)[O-])c1 [10-L11, 1-(4-methoxy-2-nitrophenyl)-2,5-dihydro-1H-pyrrole-2,5-dione]",100%
4,"O=C(Nc1nccs1)N1CCSSCC1 [10-O22, N-(1,3-thiazol-2-yl)-1,2,5-dithiazepane-5-carboxamide]",109.063%
5,"Cc1cc(C(=O)CCl)c(C)n1Cc1ccccc1Cl [10-P16, 2-chloro-1-{1-[(2-chlorophenyl)methyl]-2,5-dimethyl-1H-pyrrol-3-yl}ethan-1-one]",127.813%
6,"C=CC(=O)NCc1ccc(C(=O)N2CCC[C@@H]2C(N)=O)cc1 [3-L22, (2R)-1-{4-[(prop-2-enamido)methyl]benzoyl}pyrrolidine-2-carboxamide]",98.2151%
7,"CCCc1ccc(C(=O)CCl)cc1 [10-C04, 2-chloro-1-(4-propylphenyl)ethan-1-one]",134.375%
8,"O=C(CCl)c1c[nH]c2ccc(F)cc12 [10-O11, 2-chloro-1-(5-fluoro-1H-indol-3-yl)ethan-1-one]",120.625%
9,"N#CC(=Cc1ccccc1)C(=O)NC1CCCCCCC1 [8-G17, 2-cyano-N-cyclooctyl-3-phenylprop-2-enamide]",98.9212%
10,"CCOc1ccc(C(=O)CCl)cc1 [10-F12, 2-chloro-1-(4-ethoxyphenyl)ethan-1-one]",0.3125%
11,"Cc1cc(C(=O)CCl)c(C)n1-c1ccon1 [10-F06, 2-chloro-1-[2,5-dimethyl-1-(1,2-oxazol-3-yl)-1H-pyrrol-3-yl]ethan-1-one]",106.875%
12,"COc1ccccc1N1C(=O)C=CC1=O [10-O10, 1-(2-methoxyphenyl)-2,5-dihydro-1H-pyrrole-2,5-dione]",118.438%
13,"Cc1cc(C(=O)CCl)c(C)n1CCc1ccccc1 [10-B18, 2-chloro-1-[2,5-dimethyl-1-(2-phenylethyl)-1H-pyrrol-3-yl]ethan-1-one]",102.188%
14,"Cc1cc(C)n(CCCNC(=O)C(C)Cl)n1 (centres unmarked) [7-O19, 2-chloro-N-[3-(3,5-dimethyl-1H-pyrazol-1-yl)propyl]propanamide]",98.2732%
15,"CCC(NC(=O)CCl)c1c(C)noc1C (centres unmarked) [7-D03, 2-chloro-N-[1-(3,5-dimethyl-1,2-oxazol-4-yl)propyl]acetamide]",95.4474%
16,"N#CC(=Cc1cccc(O)c1)C(=O)NCCc1ccccc1 [8-N03, 2-cyano-3-(3-hydroxyphenyl)-N-(2-phenylethyl)prop-2-enamide]",116.183%
17,"Cc1cc(C(=O)CCl)c(C)n1-c1ccccn1 [10-C16, 2-chloro-1-[2,5-dimethyl-1-(pyridin-2-yl)-1H-pyrrol-3-yl]ethan-1-one]",117.5%
18,"Cc1cc(C(=O)CCl)c(C)n1-c1ccccc1 [10-L20, 2-chloro-1-(2,5-dimethyl-1-phenyl-1H-pyrrol-3-yl)ethan-1-one]",127.188%
19,"O=C1C=CC(=O)N1c1ccc(Oc2ccccc2)cc1 [10-F17, 1-(4-phenoxyphenyl)-2,5-dihydro-1H-pyrrole-2,5-dione]",36.875%
20,"C[C@H]1CN(C(=O)CCl)CCN1C(=O)c1cscn1 [5-L05, 2-chloro-1-[(3S)-3-methyl-4-(1,3-thiazole-4-carbonyl)piperazin-1-yl]ethan-1-one]",92.5319%
21,"C=CC(=O)N(C)CC(=O)Nc1ccc(N2C[C@@H](C)O[C@@H](C)C2)cc1 [3-H08, N-[({4-[(2R,6S)-2,6-dimethylmorpholin-4-yl]phenyl}carbamoyl)methyl]-N-methylprop-2-enamide]",117.719%
22,"COc1ccc(C2=NN(C(=O)CCl)C(c3cccc(F)c3)C2)cc1 (centres unmarked) [6-P04, 2-chloro-1-[5-(3-fluorophenyl)-3-(4-methoxyphenyl)-4,5-dihydro-1H-pyrazol-1-yl]ethan-1-one]",145.463%
23,"CCOC(=O)c1ccc(NC(=O)CCl)cc1 [4-E17, ethyl 4-(2-chloroacetamido)benzoate]",118.152%
24,"CCn1cc(S(=O)(=O)N2CCSSCC2)cn1 [10-N19, 5-[(1-ethyl-1H-pyrazol-4-yl)sulfonyl]-1,2,5-dithiazepane]",97.1875%
25,"Cc1ccc(-n2c(C)cc(C(=O)CCl)c2C)cc1C [10-B14, 2-chloro-1-[1-(3,4-dimethylphenyl)-2,5-dimethyl-1H-pyrrol-3-yl]ethan-1-one]",1.25%
26,"NC(=O)COc1ccc(C(=O)CCl)cc1 [10-M07, 2-[4-(2-chloroacetyl)phenoxy]acetamide]",111.563%
